In PubChem BioAssay (NCI):
Compounds without any hit were thinned out: in the full panel of roughly 83,000, 20% have a hit.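 Method: cells in 96-well plates; compound added at one concentration; 48 h incubation; percent growth measured; values under 10 scored active.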 A number with no mark means an inactive call. The source made the active and inactive calls.

system: T-47D breast; experiment: NCI-60 one-dose screen, 48 h (100 = growth as untreated, 0 = no growth, -100 = all killed); settings: 10 µM unless noted

SMILES	growth
NS(=O)(=O)c1ccc(N2N=C(c3cccs3)CC2c2ccccc2O)cc1 (stereo unspecified)	46.1%
N#Cc1ccc(NC(=O)Nc2nc3ccc(OC(F)(F)F)cc3s2)cc1	-10.3% (active)
CC(=O)Nc1nonc1-c1nc2ccccc2n1Cc1ccc(C(C)(C)C)cc1	72.9%
Cc1nn(-c2ccc(Cl)cc2)c(=O)n1CCN1CCOCC1	78.3%
O=C(O)Cn1ccc2ccccc21	135%
SCc1ccc(CS)cc1	101%
Oc1ccc(-c2cnc(-c3ccccc3)[nH]2)c(O)c1	107%
Fc1cc(-c2nnc3sc(-c4ccc(Cl)cc4)nn23)c(Cl)cc1Cl	87%
CCCOC(=O)C1c2cc3c(cc2CC(C)C1C(=O)OCCC)OCO3 (stereo unspecified)	86.2%
[Ag].[Ag].[NH-]S(=O)(=O)c1ccc(N=Nc2cc(N=Nc3ccc(S([NH-])(=O)=O)cc3)c3c(NC(=O)C(Cl)Cl)cccc3c2OC(=O)C(Cl)Cl)cc1.[c-]1nccs1.[c-]1nccs1	7.8% (active)
CN(C)c1ccc(/C=C(\C#N)c2nc3ccccc3n2C)cc1	40.2%
CCc1ccc(Nc2cc(C)c3ccc(O)cc3n2)cc1	55.3%
Fc1ccc(-c2nnc(N3CCOCC3)c3ccccc23)cc1	102%
N[C@@H](CO)C(=O)O	96.9%
COc1ccc2nc(C)cc(Nc3ccccc3O)c2c1	44%
COc1cc2c(cc1C)NC(=O)/C2=C\c1c[nH]c2ccccc12	65.8%
